# Screening results (PubChem)
# MITF inh: inhibitors of human MITF. O75030. AlphaScreen MITF homodimerization, bead proximity signal. inhibition, % at 2.6 µM. actives 0.91% (n = 650,000); in the data active = inhibition above about 50%;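 also: 0% = vehicle wells with protein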
# Target sequence (O75030 whole entry, looked up): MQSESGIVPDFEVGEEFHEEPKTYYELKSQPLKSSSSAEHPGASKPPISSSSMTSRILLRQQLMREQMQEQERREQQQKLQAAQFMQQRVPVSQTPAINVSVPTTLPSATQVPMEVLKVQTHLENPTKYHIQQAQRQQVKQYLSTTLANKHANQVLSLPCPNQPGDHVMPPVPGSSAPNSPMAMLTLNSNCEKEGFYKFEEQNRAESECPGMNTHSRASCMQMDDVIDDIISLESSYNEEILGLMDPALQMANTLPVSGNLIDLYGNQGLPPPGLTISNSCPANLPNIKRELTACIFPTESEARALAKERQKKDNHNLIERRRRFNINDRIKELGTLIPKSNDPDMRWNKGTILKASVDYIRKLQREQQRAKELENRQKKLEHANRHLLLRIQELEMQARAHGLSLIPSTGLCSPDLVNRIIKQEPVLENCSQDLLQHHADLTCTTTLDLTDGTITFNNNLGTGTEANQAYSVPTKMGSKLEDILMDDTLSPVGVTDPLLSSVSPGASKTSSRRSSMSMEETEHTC
# TEAD-YAP inh: TEAD-YAP interaction inhibition | actives 1.4% (n = 640,000) | HEK-TIYL cells, TEAD-Gal4/YAP UAS-luciferase luminescence | inhibition, % at 9.12 µM; in the data active = inhibition above about 32%;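 also: 0% = median of test compound wells and 100% = reference inhibitor wells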
# GPR151 activ: human GPR151 activation; PathHunter beta-arrestin GPR151 cells, luminescence; activation, % at 11.2 µM; actives 1% (n = 650,000); in the data active = activation above about 4.9%;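 also: 0% = median of compound wells and 100% = cells with positive control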
# FBW7 act: human FBW7 E3 ligase activation, primary screen | Q969H0 | AID 1259310 | normalized activity (activation), % at 26.1 µM | AlphaScreen FBW7–phospho-cyclin E peptide binding, activator screen | actives 0.13% (n = 650,000); in the data active = normalized activity above about 1.9%;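 also: purified mutant Fbw7 with reduced substrate affinity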
# An asterisk follows results filed as active. Hits are enriched below; roughly 3.4% of the tested compounds scored in any of these assays.
SMILES,MITF inh,TEAD-YAP inh,GPR151 activ,FBW7 act
CC(C)n1cnc2c(Nc3ccccc3)nc(NC3CCC(O)CC3)nc21 (configuration not stated),2.8,68.4*,-8.5,0.1
Cc1cc(Nc2ccc(N3CCOCC3)cc2)nc(Nc2ccncc2)n1,13.8,-2.3,-1.4,-0.1
COCCOC(=O)C1=C(C)NC2=C(C(=O)CC(c3cccs3)C2)C1c1ccsc1 (configuration not stated),-2.9,-6.9,1.2,0.5
CCN1C(=O)S/C(=C/C=C/c2ccccc2[N+](=O)[O-])C1=O,-10.3,-9.4,-2.1,-0.2
Cc1nc2ccc(S(=O)(=O)N(C)CC(=O)Nc3nccs3)cc2s1,6.5,5.0,0.3,0.4
O=C(Nc1ccc(-c2cn3ccccc3n2)cc1)c1ccccc1,18.5,-24.7,-5.5,0.9
COc1ccc(C2CC(=O)C3=C(C2)NC(=O)CC3c2cccc(Cl)c2)cc1 (configuration not stated),-4.7,-15.3,-1.4,0.0
CC(=O)Oc1cc(N2CCOCC2)c(OC(C)=O)c2c1C(=O)c1ccccc1C2=O,25.0,64.4*,-1.4,-0.6
O=C(CC1C(=O)NCCN1CCc1ccccc1)NCCCOc1cccnc1 (configuration not stated),8.3,3.9,0.1,0.2
N#Cc1ccsc1NC(=O)c1ccccc1Cl,8.7,1.4,0.0,0.1
COc1ccc(OC)c(NC(=O)c2cnc(N3CCN(c4ccccn4)CC3)c3ccccc23)c1,2.3,46.2*,2.7,-0.1
COc1cc(OC)cc(C(=O)N/N=C(\C)CC(=O)Nc2ccccc2C(F)(F)F)c1,-1.7,49.5*,-1.6,-0.2
CCC(CC)C(=O)N1CCCC(c2nc(-c3cccc(OC)c3)no2)C1 (configuration not stated),-1.0,42.2*,-0.5,-0.2
CC(C)/C=C1/CCCc2c1[nH]c1ccccc1c2=O,2.8,42.3*,3.4,0.0
COc1c(N/C(C)=C/C(C)=O)ccc2c(C)c(C)[nH]c12,17.3,8.5,-1.0,-0.1
O=C(CSc1n[nH]c(COc2ccc(Cl)cc2)n1)Nc1ccc2c(c1)OCCO2,2.8,-3.6,0.5,-0.1
CCOc1ccc(-c2nnc(NS(=O)(=O)c3ccc(Cl)cc3)o2)cc1,3.9,0.9,2.9,-0.1
O=C(c1ccccc1F)N1CCN(C2CCCCC2)CC1,35.6,-0.3,2.8,0.1
Cc1ccc2c(c1)C(c1ccccc1)CC(C)N2C(=O)c1ccco1 (configuration not stated),-0.9,50.5*,0.2,0.0
CN(c1ccccc1C(=O)Nc1ccc(F)cc1F)S(C)(=O)=O,15.8,-0.4,0.5,0.3
Cc1nc2sc(C(N)=O)c(N)c2c(-c2cccs2)c1C(=O)Nc1ccccc1,9.6,6.3,0.5,-0.1
Cc1nc(NCCNC(=O)COc2ccccc2)c2c3c(sc2n1)CCCC3,2.0,45.4*,-0.1,0.1
COc1ccc(CCNC(=O)c2ccc3c(c2)ncn3-c2ccc(C)cc2C)cc1OC,10.5,14.7,0.1,0.0
Cc1cccc(NC(=O)c2cnc(N3CCN(c4ncccn4)CC3)c3ccccc23)n1,-4.5,53.1*,0.5,0.4
Cc1ccc(NC2CC(O)C(CO)O2)cc1C (configuration not stated),7.9,6.3,0.0,0.0
SMILES,MITF inh,TEAD-YAP inh,GPR151 activ,FBW7 act
Cc1ccccc1S(=O)(=O)Nc1cc(Br)cc2cccnc12,18.0,35.8*,0.5,-0.1
Cc1cccc(OS(=O)(=O)c2cn(C)c(=O)n(C)c2=O)c1,2.5,-1.4,-0.9,3.6*
CC(C)CNc1cc(N2CCN(CCO)CC2)c2noc3c2c1C(=O)c1ccccc1-3,45.3,6.8,0.0,-0.6
O=c1oc2cc(Cl)ccc2n1CN1CCCCC1,0.3,11.2,0.9,-0.1
COc1ccc(-c2nc(NCCN(C(C)C)C(C)C)c3ncn(C(C)C)c3n2)cc1,-1.6,39.0*,1.3,0.1
COc1ccc(-c2noc(C3CCCN(C(=O)c4c(OC)cccc4OC)C3)n2)cc1 (configuration not stated),-4.3,46.9*,0.9,0.1
CC(C)N(CCNc1nc(Nc2ccc3ncccc3c2)nc2c1ncn2-c1ccsc1)C(C)C,10.0,44.4*,-2.1,-0.2
COC(=O)C/C=N/N=C1/NC(=O)/C(=C/C(=O)O)S1,56.6*,9.2,0.8,-0.2
NC1=NC(=O)/C(=C\c2ccc(-c3cccc([N+](=O)[O-])c3)o2)S1,12.1,-12.4,-1.5,0.1
CC(=O)c1cccc(-c2cc(Nc3ccc(N4CCOCC4)cc3)nc(N)n2)c1,0.0,46.5*,-3.4,0.0
COc1cc(C(=O)N2CCN(Cc3cccc(Oc4ccccc4)c3)CC2)cc(OC)c1OC,28.7,6.0,-0.3,-0.4
C/C(=N\Nc1nc2ccccc2[nH]1)c1cccnc1,-4.3,-16.6,0.9,-0.1
Cc1c(/C=C/C(=O)c2ccc(O)cc2)cnn1C,0.3,50.5*,-0.5,-0.4
O=C(CSc1nc2[nH]ncc2c(=O)n1-c1ccc(Br)cc1)Nc1ccc2c(c1)OCCO2,0.6,42.1*,-1.6,0.0
CC(=O)Oc1ccc(C(=O)O/N=C(\N)c2ccncc2)cc1,15.7,31.9*,-8.3,0.7
CCOC(=O)C1CCCN(Cc2ccc(O)cc2)C1 (configuration not stated),18.9,-6.1,-0.5,0.0
COc1ccc(C(=O)O/N=C(\N)c2ccccn2)cc1OC,-2.1,-64.3,-1.3,0.1
CCCCNS(=O)(=O)c1ccc(OC)c(Cl)c1Cl,-8.4,1.1,-0.2,-0.1
CCOC(=O)c1cnc2ccc(OCC)cc2c1NCCN(CC)CC,10.0,-14.4,-0.2,0.0
COc1cc(CNc2ncn[nH]2)cc(Cl)c1OC,-4.9,-1.5,1.9,-0.2
COc1ccc2cc3c(N)nn(C(=O)c4ccc(Br)o4)c3nc2c1,13.8,43.3*,-0.1,-0.1
O=[N+]([O-])/C(=C/c1ccc2c(c1)OCCO2)c1ccccc1,9.0,65.2*,-1.1,-0.1
Cc1oc2c(c1C(=O)NCC1CCCO1)C(=O)c1ccccc1C2=O (configuration not stated),11.4,77.3*,-1.6,0.0
C=CCN1C(=O)/C(=C/c2cc(C)n(-c3cccc(C(=O)O)c3C)c2C)C(=O)NC1=S,53.2*,9.3,0.1,0.0
Cc1nc(C)c(/C(O)=C/c2nc3ccccc3oc2=O)s1,58.3*,-3.6,-2.6,0.6
SMILES,MITF inh,TEAD-YAP inh,GPR151 activ,FBW7 act
CC(=O)N1CCc2cc(Br)cc(S(=O)(=O)NC3CCCCC3C)c21 (configuration not stated),7.4,-2.3,0.2,0.0
CC(C(=O)N1CCCC1)(c1ccccc1)c1ccccc1,-12.8,-10.4,-0.8,0.1
CN(Cc1ccccc1)c1ccnc2c(-c3cccc(C(=O)O)c3)cnn12,-13.9,89.1*,-4.4,-0.3
CCOC(=O)c1c(C)oc2ccc(N(C(=O)c3ccncc3)S(=O)(=O)c3ccc(Cl)cc3)cc12,-3.0,1.7,1.4,0.0
O=C(CN1CCN(c2nccn2-c2cccc(Cl)c2)CC1)NCCc1ccccc1,3.7,13.4,0.0,-0.3
Cc1cccc(C)c1NC(=O)C1(N(Cc2ccccc2)C(=O)c2ccccc2O)CCC(C(C)(C)C)CC1 (configuration not stated),6.6,6.9,1.7,0.1
NC(=O)/C=C/C(=O)Nc1cccc(C(F)(F)F)c1,11.1,43.3*,0.0,0.1
O=C(ON1C(=O)c2cccc3c([N+](=O)[O-])ccc(c23)C1=O)c1ccccc1Br,1.6,1.4,2.1,0.0
O=C(Nc1ccccc1O)c1ccc(N2C(=O)C3C4C=CC(C4)C3C2=O)cc1 (configuration not stated),-2.1,-126.0,1.3,0.0
Oc1ccc(-c2csc3nc(-c4ccccc4)nn23)c(O)c1,14.2,34.4*,-1.5,0.2
